Source: PubChem BioAssay (EPA / NIEHS)
Records with an inconclusive call do not appear. Active and inactive are the calls of the source. Rule for the calls, unless noted: active = hit-call score of the fitted dose curve at least 0.9, where 1 is the maximum; inactive = score below 0.9.

Columns and labels:
[1] = ACEA_ER_80hr: ACEA Biosciences xCELLigence Real-Time Cell Analysis on Estrogen Receptor Agonism for Proliferation (AID 2282667; active = hit-call score of the fitted dose curve at least 0.9, where 1 is the maximum); details: T47D proliferation, impedance (xCELLigence), 80 h
Procedure, shortened: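 Real-time impedance growth kinetics of human T-47D breast cells read 80 h after dosing, gain-of-signal fitted relative to DMSO. Compounds: 1:4 serial series, top final concentration 100 uM, n = 2.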

[2] = APR_HepG2_CellCycleArrest_24hr: Apredica 24-hour HepG2 Assay for Cell Cycle Arrest (AID 2282905); details: imaging, actives raise or lower the signal;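 note: cell cycle arrest scored as ratio of 2N to 4N nuclear DNA content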
Procedure, shortened: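 Cell cycle arrest is scored from nuclear DNA content measured by high-content imaging of Hoechst 33342-stained HepG2 cells following 24-hour treatment at ten concentrations up to 200 uM, with DMSO as baseline.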

[3] = APR_HepG2_NuclearSize_24hr: Apredica 24-hour HepG2 Assay for Nuclear Size (AID 2282907); details: high-content imaging, actives raise or lower the signal
Procedure, shortened: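 Compounds in DMSO (final 0.5%) were added to human HepG2 hepatoma cells at ten concentrations up to 200 uM for 24 hr. Fixed nuclei were stained with Hoechst 33342, and nuclear diameter was quantified from automated images.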

[4] = APR_HepG2_CellLoss_24hr: Apredica 24-hour HepG2 Assay for Cell Loss (AID 2282908); details: high-content imaging;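 for AC50: fit in both directions so a hit may be cell loss or gain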
Procedure, shortened: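 Cell number is quantified by fluorescence imaging of Hoechst 33342-stained nuclei following dosing at 0.39–200 uM in 0.5% DMSO. Curves are fitted in both directions from the DMSO baseline.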

[5] = APR_HepG2_MitoticArrest_24hr: Apredica 24-hour HepG2 Assay for Mitotic Arrest (AID 2282910); details: high-content imaging, actives raise or lower the signal
Procedure, shortened: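 HepG2 cells, 24 h exposure at 0.39-200 uM (10 concentrations, duplicate, 0.5% DMSO). Fixed, stained for phospho-histone H3 with Hoechst; imaged by high-content microscopy, bidirectional fit versus DMSO.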

[6] = APR_HepG2_MitoMembPot_24hr: Apredica 24-hour HepG2 Assay for Mitochondrial Membrane Potential (AID 2282911); details: imaging, actives raise or lower the signal
Procedure, shortened: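 Mitochondrial membrane potential imaged via MitoTracker Red CMXRos (250 nM, 30 min pre-fixation) in fixed HepG2 cells with Hoechst nuclear identification. Ten concentrations 0.39–200 uM, 24 h treatment, 0.5% DMSO; CCCP as positive control.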

[7] = APR_HepG2_MitoMass_24hr: Apredica 24-hour HepG2 Assay for Mitochondrial Mass (AID 2282912); details: high-content imaging, actives raise or lower the signal
Procedure, shortened: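 The liver line HepG2 was dosed in duplicate across a 0.39–200 uM series, with final DMSO held at 0.5% v/v, and harvested at 24 hr. High-content imaging measured mitochondrial dye staining.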

[8] = APR_HepG2_CellCycleArrest_72hr: Apredica 72-hour HepG2 Assay for Cell Cycle Arrest (AID 2282914); details: high-content imaging, actives raise or lower the signal
Procedure, shortened: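 Read-out: nuclear DNA content from Hoechst 33342 high-content imaging (20x, six fields/well) after 3.7% formaldehyde fixation, fitted bidirectionally against DMSO. Treatment was 72 h in HepG2, ten concentrations 0.39–200 uM, duplicate, 0.5% DMSO.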

[9] = APR_HepG2_CellLoss_72hr: Apredica 72-hour HepG2 Assay for Cell Loss (AID 2282915); details: high-content imaging
Procedure, shortened: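 HepG2 cells exposed 72 h to compound at 0.39–200 uM (10 concentrations, duplicate) in 0.5% DMSO. Fixed with 3.7% formaldehyde and Hoechst 33342-stained. Imaged at 20x; nuclear count gives cell number, fitted bidirectionally versus DMSO.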

[10] = APR_HepG2_P-H2AX_72hr: Apredica 72-hour HepG2 Assay for H2AX Phosphorylation (AID 2282916); details: imaging, actives raise or lower the signal;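 note: phospho-histone H2A.x immunostain intensity per cell marking DNA damage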
Procedure, shortened: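 Following 72 hr treatment with 0.39–200 uM compound, HepG2 cells were formaldehyde-fixed, permeabilized and stained for phospho-H2A.x; signal was measured by high-content imaging and fitted bidirectionally against DMSO controls.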

[11] = APR_HepG2_MitoticArrest_72hr: Apredica 72-hour HepG2 Assay for Mitotic Arrest (AID 2282918); details: high-content imaging, actives raise or lower the signal
Procedure, shortened: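 High-content imaging of fixed human HepG2 cells after 72 h compound exposure (0.39–200 uM, duplicates, 0.5% DMSO); mitotic arrest scored from phospho-histone H3 and nuclear Hoechst staining relative to DMSO.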

[12] = APR_HepG2_P-H2AX_24hr: Apredica 24-hour HepG2 Assay for H2AX Phosphorylation (AID 2282920); details: high-content imaging, actives raise or lower the signal
Procedure, shortened: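 High-content imaging of phospho-histone H2A.x immunofluorescence, nuclei counterstained with Hoechst 33342, in fixed HepG2 cells. Compounds ran 0.39–200 uM in duplicate for 24 h, final DMSO 0.5%. Signal change fitted both directions against DMSO.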

[13] = APR_HepG2_StressKinase_72hr: Apredica 72-hour HepG2 Assay for Stress Kinase (AID 2282921); details: HepG2 stress kinase (phospho-c-Jun) imaging, actives raise or lower the signal
Procedure, shortened: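 Fluorescence intensity of Cy3-tagged anti-phospho-c-Jun antibody, quantified per cell from Hoechst-defined nuclei across six images per well, served as the read-out following 72 h exposure (0.39–200 uM, 0.5% v/v DMSO).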

[14] = APR_HepG2_StressKinase_24hr: Apredica 24-hour HepG2 Assay for Stress Kinase (AID 2282922); details: HepG2 stress kinase (phospho-c-Jun) imaging, actives raise or lower the signal
Procedure, shortened: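 HepG2 cells exposed 24 h to 0.39–200 uM compound in duplicate (0.5% v/v DMSO final). Cells fixed in 3.7% formaldehyde, permeabilized and immunostained for phospho-c-Jun; read by high-content fluorescence imaging, fitted bidirectionally against DMSO.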

[15] = APR_HepG2_MitoMass_72hr: Apredica 72-hour HepG2 Assay for Mitochondrial Mass (AID 2282924); details: high-content imaging, actives raise or lower the signal;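 note: MitoTracker Red CMXRos stain intensity per cell imaged as mitochondrial mass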
Procedure, shortened: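 HepG2 cells dosed 72 hr at 0.39–200 uM (0.5% DMSO), in duplicate. MitoTracker Red CMXRos 250 nM loaded 30 min before formaldehyde fixation; high-content fluorescence imaging, bidirectional fit versus DMSO.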

[16] = APR_HepG2_MicrotubuleCSK_72hr: Apredica 72-hour HepG2 Assay for Microtubule CSK Stabilty (AID 2282919); details: HepG2 microtubule cytoskeleton, high-content imaging, actives raise or lower the signal
Procedure, shortened: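 HepG2 cells were exposed 72 hr to compound at 0.39–200 uM in duplicate (0.5% DMSO final), then fixed and permeabilized. Alpha-tubulin immunofluorescence was imaged by high-content microscopy, with bidirectional fitting against DMSO and taxol as positive control.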

COc1cc(C(C)C)c2c(c1)S(=O)(=O)N(COc1cc(=O)n3cccc(OCCN4CCCCC4)c3n1)C2=O
outcome [1]: inactive
AC50 [2]: 17.7 µM (active)
outcome [3]: inactive
AC50 [4]: 24.2 µM (active)
AC50 [5]: 24 µM (active)
AC50 [6]: 26.4 µM (active)
AC50 [7]: 29.1 µM (active)
outcome [8]: inactive
AC50 [9]: 23.1 µM (active)
outcome [10]: inactive
outcome [11]: inactive
AC50 [12]: 10.7 µM (active)
outcome [13]: inactive
outcome [14]: inactive
outcome [15]: inactive

OCc1ccccc1
outcome [1]: inactive
outcome [2]: inactive
outcome [3]: inactive
outcome [4]: inactive
outcome [5]: inactive
outcome [6]: inactive
outcome [7]: inactive
outcome [8]: inactive
outcome [9]: inactive
outcome [10]: inactive
outcome [11]: inactive
outcome [16]: inactive
outcome [12]: inactive
outcome [13]: inactive
outcome [14]: inactive
outcome [15]: inactive

Cc1ccc(S(=O)(=O)NC(=O)NN2CCCCCC2)cc1
outcome [1]: inactive
outcome [2]: inactive
outcome [3]: inactive
outcome [4]: inactive
outcome [5]: inactive
outcome [6]: inactive
outcome [7]: inactive
outcome [8]: inactive
outcome [9]: inactive
outcome [10]: inactive
outcome [11]: inactive
outcome [16]: inactive
outcome [12]: inactive
outcome [13]: inactive
outcome [14]: inactive
outcome [15]: inactive
